This is one part of a sample in which hits are shown more often than they occur.
Cruzain inh noDet = cruzain (T. cruzi) inhibition without detergent. P25779. purified cruzain, Z-FR-AMC fluorescence, no detergent. Potency, µM, hits mostly inhibitors. 2.3% of 200,000 active. AID 1476; note: nearly all actives have a fitted effect of over 40% in size
Target sequence (P25779 123-467 limits assumed): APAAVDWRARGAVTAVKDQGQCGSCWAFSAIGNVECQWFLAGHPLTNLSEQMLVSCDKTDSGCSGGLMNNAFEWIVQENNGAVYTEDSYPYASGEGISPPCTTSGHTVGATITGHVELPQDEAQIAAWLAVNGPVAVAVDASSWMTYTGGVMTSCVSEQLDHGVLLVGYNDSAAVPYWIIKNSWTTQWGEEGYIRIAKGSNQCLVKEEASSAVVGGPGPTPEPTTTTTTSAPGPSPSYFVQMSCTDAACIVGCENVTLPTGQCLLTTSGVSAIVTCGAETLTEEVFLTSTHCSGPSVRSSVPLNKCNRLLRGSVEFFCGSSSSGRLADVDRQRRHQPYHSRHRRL
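Purified cruzain at 1.5 nM, pre-incubated 15 min with compound at room temperature in 100 mM sodium acetate pH 5.5, 5 mM DTT, 0.00005% Triton X-100. Reaction started with 2 uM Z-FR-AMC; AMC fluorescence increase over 60 s gives rate.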
Cruzain inh Det = cruzain (T. cruzi) inhibition with detergent; P25779; Potency, µM, usual class: inhibitors; 0.43% of 200,000 active; purified cruzain, Z-FR-AMC fluorescence, 0.01% Triton; note: nearly all actives have a fitted effect of over 40% in size
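Steps: dispense cruzain (1.5 nM final) in acetate buffer pH 5.5 with DTT and 0.01% Triton X-100; pin-transfer compounds; incubate 15 min RT; add Z-FR-AMC (2 uM final); read fluorescence every 30 s, using the 60 s intensity change.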
NS1 inh = blocks influenza NS1 protein function; Potency, µM (highest dose often 46.1 µM); 0.4% of 270,000 active; AID 2326; calls by dose curve; note: actives are rising curves; nearly all actives have a fitted effect of over 50% in size
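Read-out: OD600 growth recovery of NS1-expressing budding yeast. Cells grown overnight at 30C in -URA glucose medium, washed, resuspended and diluted 1:100 in 2% galactose assay medium, pH 6.0. Same strain lacking NS1 served as positive control.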
Numbers stand for hits. Unless noted, calls come from the whole dose curve; as a rule, active = well fitted curve in the direction sought with a large enough effect; inconclusive = small, poorly fitted or top-dose-only effect, or another doubt; inactive = no such curve, though single readings can be large; an effect the other way counts as inactive or inconclusive.

`O=C(Cn1c(=O)oc2cc(S(=O)(=O)NCc3ccccc3)ccc21)NCc1ccccc1Cl` gave Cruzain inh noDet inactive and Cruzain inh Det inactive.
COc1ccc(S(=O)(=O)c2c(Nc3ccc(F)cc3)sc(C(=O)c3ccc4c(c3)OCO4)c2N)cc1 was read as Cruzain inh noDet inconclusive and Cruzain inh Det inactive.
Screening Cc1ccc(C)c(N(C)C(=O)Cc2c(C(=O)O)[nH]c3ccc(Cl)cc23)c1 returned Cruzain inh noDet inactive and Cruzain inh Det inactive.
`CC1(C)N=C(N)N=C(N)N1c1cccc(OCc2cccc([N+](=O)[O-])c2)c1` gave Cruzain inh noDet inactive, Cruzain inh Det inactive and NS1 inh inactive.
`O=c1cc(-c2ccccc2)c2ccc3c(c2o1)CN(Cc1ccccc1)CO3` gave Cruzain inh noDet inconclusive and Cruzain inh Det inactive.
Screening CN1C2CC(OC(=O)C(CO)c3ccccc3)C[C@@H]1[C@H]1OC21 (stereo partly drawn) returned Cruzain inh noDet inactive and Cruzain inh Det inactive.
Screening CN(C(=O)Cn1cc(S(=O)(=O)N2CCN(c3ccccc3F)CC2)c2ccccc2c1=O)c1ccc(Cl)cc1 returned Cruzain inh noDet inactive and Cruzain inh Det inactive.
For Cc1cccc(N2CCN(S(=O)(=O)c3cc(C(=O)Nc4ccc(Oc5ccccc5)cc4)ccc3F)CC2C)c1 (stereo not drawn) the results were Cruzain inh noDet inactive and Cruzain inh Det inactive.
Screening O=C(NCc1ccc2c(c1)OCO2)c1ccc2c(c1)N(Cc1ccccc1F)C(=O)c1ccccc1S2 returned Cruzain inh noDet inconclusive and Cruzain inh Det inactive.
For COc1ccc(/C=C/C(=O)/C=C/c2ccc(OC)cc2OC)c(OC)c1 the results were Cruzain inh noDet 3.2µM and Cruzain inh Det inactive.
`CCc1ccc(-c2csc3ncn(CC)c(=O)c23)cc1` gave NS1 inh inactive.
For O=C(O)c1cc[c]([Hg][S]c2ncnc3nc[nH]c23)cc1 the results were Cruzain inh noDet inactive, Cruzain inh Det inactive and NS1 inh inactive.
`Clc1ccc(C2=C3CCCCn4c(-c5ccccc5)c[n+](c43)C2)cc1` gave Cruzain inh noDet inconclusive, Cruzain inh Det inactive and NS1 inh inconclusive.
Screening COCCNc1nc2c(S(=O)(=O)c3ccccc3)nnn2c2ccc(Cl)cc12 returned Cruzain inh noDet inactive and Cruzain inh Det inactive.
Cc1ccc2nc(SCC(=O)NCc3cccs3)c(C#N)cc2c1 was read as Cruzain inh noDet 10µM, Cruzain inh Det inactive and NS1 inh inactive.
O=C(Nc1cnn(Cc2ccc(Cl)cc2Cl)c1)c1noc2c1CCc1ccccc1-2 was read as Cruzain inh noDet 7.9µM and Cruzain inh Det inactive.
CN(C)c1nc(N2CCOCC2)nc(N(c2ccccc2)c2ccccc2)n1 was read as Cruzain inh noDet inconclusive, Cruzain inh Det inactive and NS1 inh inactive.
N#Cc1nc(-c2cccc3ccccc23)oc1NCCN1CCOCC1 was read as Cruzain inh noDet inactive, Cruzain inh Det inactive and NS1 inh inactive.
Screening Cc1ccc(CNC(=O)C(=O)Nc2c3c(nn2-c2ccc(F)cc2)CSC3)cc1 returned Cruzain inh noDet 13µM and Cruzain inh Det inactive.
O=C(O)Cc1ccc([N+](=O)[O-])cc1[N+](=O)[O-] was read as Cruzain inh noDet inactive, Cruzain inh Det inactive and NS1 inh inactive.
For O=C1C2C3c4ccccc4C(c4ccccc43)C2C(=O)N1c1nc(-c2ccccc2)cs1 (stereo not drawn) the results were Cruzain inh noDet inconclusive, Cruzain inh Det inactive and NS1 inh inactive.
N#C/C(=C\c1cn(Cc2ccccc2)c2ccccc12)C(=O)NCc1ccco1 was read as Cruzain inh noDet inactive, Cruzain inh Det inactive and NS1 inh inactive.
Oc1ccc2ccccc2c1/C=N/Nc1nnc(-c2ncc[nH]2)c2ccccc12 was read as Cruzain inh noDet 25µM, Cruzain inh Det inactive and NS1 inh inactive.
Screening Cc1ccc(-n2ncc(C(=O)NCc3ccco3)c2C2CCN(C(=O)OC(C)(C)C)CC2)cc1 returned Cruzain inh noDet inactive and Cruzain inh Det inactive.
For CCOC(=O)c1c(NC(=O)CSc2nc3cc(Cl)ccc3s2)sc(C(C)=O)c1C the results were Cruzain inh noDet 16µM, Cruzain inh Det inactive and NS1 inh inactive.
For COc1ccc(C(=O)NCC(=O)OCC(=O)c2ccc3c(c2)OCCO3)cc1 the results were Cruzain inh noDet 13µM, Cruzain inh Det 16µM and NS1 inh inactive.
Screening O=S(=O)(c1ccccc1)N1CCN(c2nc(-c3cccs3)nc3ccccc23)CC1 returned Cruzain inh noDet 16µM, Cruzain inh Det inactive and NS1 inh inactive.
For CC1(C)CCCC2(C)C3C(O)CC2(C)C(O)C31 (stereo not drawn) the results were Cruzain inh noDet inactive and Cruzain inh Det inactive.
`Cl/C=C/Cl` gave Cruzain inh noDet inactive and Cruzain inh Det inactive.
Cc1cccc(N2CCN(C(=O)CS(=O)(=O)c3cccc4nsnc34)CC2)c1C was read as Cruzain inh noDet inactive and Cruzain inh Det inactive.
`CCCCCNC(=O)c1c[nH]c2ccc(S(=O)(=O)N3CCC(C)CC3)cc2c1=O` gave Cruzain inh noDet inactive and Cruzain inh Det inactive.
Screening O=C1OCCN1C(=O)[C@H]1[C@H](c2ccc(F)cc2)C(c2cccc(Cl)c2)=NN1c1ccc(Br)cc1 returned Cruzain inh noDet 16µM and Cruzain inh Det inactive.
For Cc1ccc(S(=O)(=O)c2c(Nc3ccccc3)sc(C(=O)c3ccc4c(c3)OCO4)c2N)cc1 the results were Cruzain inh noDet 7.9µM and Cruzain inh Det inactive.
For CC1CCN(c2ccc(/C=C(\C#N)c3nn(-c4ccccc4)c(N)c3C#N)cc2[N+](=O)[O-])CC1 the results were Cruzain inh noDet inactive, Cruzain inh Det inactive and NS1 inh inactive.
Screening COc1cccc(Cn2c(=O)c(C)nc3cnc(OCc4ccccc4)nc32)c1 returned Cruzain inh noDet inactive and Cruzain inh Det inactive.
For COc1ccc(/C=N/Nc2nnc(-c3ncc[nH]3)c3ccccc23)cc1 the results were Cruzain inh noDet inactive, Cruzain inh Det inactive and NS1 inh inactive.
`Cc1cccc(C)c1NC(=O)Cn1cc(C(=O)C2CC2)c2ccccc21` gave Cruzain inh noDet inactive and Cruzain inh Det inactive.
For Fc1ccc(Nc2nc(-c3ccc(F)cc3)c3c(n2)-c2ccccc2OC3)cc1 the results were Cruzain inh noDet inconclusive and Cruzain inh Det inactive.
Cc1ccc(CNC(=O)C(=O)Nc2c3c(nn2-c2ccccc2)CSC3)cc1 was read as Cruzain inh noDet inconclusive and Cruzain inh Det inactive.
Cc1ccc(Cl)c(OCC(=O)Nc2ccc3c(c2)OCCO3)c1 was read as Cruzain inh noDet inactive, Cruzain inh Det inactive and NS1 inh inactive.
Cc1ccc(CCNC(=O)c2cc3c(s2)-c2ccccc2OC3)cc1 was read as Cruzain inh noDet 13µM and Cruzain inh Det inactive.
For COc1ccccc1C(=O)Nc1cc2ccccc2oc1=O the results were Cruzain inh noDet inactive, Cruzain inh Det inactive and NS1 inh inconclusive.
Screening COC(=O)c1ccc(C(C(=O)NC2CCCCC2)N(Cc2ccc(F)cc2)C(=O)Cc2cccs2)cc1 (stereo not drawn) returned Cruzain inh noDet inactive, Cruzain inh Det inactive and NS1 inh inactive.
`CCOC(=O)c1ccc(N2C(=O)c3[nH]nc(-c4ccccc4)c3C2c2ccc(CC)cc2)cc1` (stereo not drawn) gave Cruzain inh noDet 13µM and Cruzain inh Det inactive.

Bioassay records: PubChem BioAssay, National Center for Advancing Translational Sciences (NCATS)
